IL-1B inflam inh: qHTS for Inhibitors of Inflammasome Signaling: IL-1-beta AlphaLISA Primary Screen; THP-1 LPS/ATP IL-1B secretion, AlphaLISA, 16 h; active compounds read low; activity change, % at 57.5 µM; 360,000 tested, 4.7% active; AID 743279, 2014; in the data active means activity change below about -50%; inconclusive means mostly about -30% to -49%; further: on the % scale 0 is the no-effect control and ±100 the full control effect
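THP-1 cells pretreated 1 hr with compounds (up to 57.5 uM final), then stimulated with LPS (250 ng/mL final) plus ATP (1.25 mM final); secreted IL-1B measured by AlphaLISA after 16 hr, decreased signal indicating inhibition.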
D3 antag: qHTS of D3 Dopamine Receptor Antagonist: qHTS; D(3) dopamine receptor (Homo sapiens), P35462; D3R cells, DiscoveRx beta-arrestin luminescence, antagonist mode; active compounds read low; max response, negative = inhibition, %; 360,000 tested, 2.5% active; in the data active means max response below about -50%; inconclusive means no clear call, values can overlap the other calls; further: on the % scale 0 is the no-effect control and ±100 the full control effect
Target sequence (P35462 whole entry, looked up): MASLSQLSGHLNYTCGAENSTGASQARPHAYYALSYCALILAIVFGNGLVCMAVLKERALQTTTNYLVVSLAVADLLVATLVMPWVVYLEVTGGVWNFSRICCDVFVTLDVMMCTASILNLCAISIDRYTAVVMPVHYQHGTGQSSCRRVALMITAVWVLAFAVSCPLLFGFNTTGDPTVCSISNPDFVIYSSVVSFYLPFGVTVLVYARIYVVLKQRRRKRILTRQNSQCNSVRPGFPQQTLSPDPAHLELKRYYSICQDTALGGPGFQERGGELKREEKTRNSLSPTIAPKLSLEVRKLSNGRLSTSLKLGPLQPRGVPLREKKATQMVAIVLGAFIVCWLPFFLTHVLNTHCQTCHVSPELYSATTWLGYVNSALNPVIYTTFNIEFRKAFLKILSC
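Cells expressing the human receptor were seeded at 1500 cells/well, incubated overnight at 37 degrees C in 5% CO2, then exposed to library compounds with dopamine controls for 90 minutes at 37 degrees C before luminescent detection.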
ClpP mod: qHTS Assay for Activators of ClpP | ATP-dependent Clp protease proteolytic subunit (Bacillus subtilis (strain 168)), P80244 | purified B. subtilis ClpP, FRET peptide cleavage, 20 min | Potency, µM (doses to about 57.5 µM), inactives show at the top dose activity change, negative = active | 340,000 tested, 1.9% active; active means well fitted falling curve with a large enough effect; inconclusive means small, poorly fitted or top-dose-only effect; inactive means no such curve, though single readings can be large or run the other way; further: potency means the concentration at half of the fitted maximal effect; the source files actives as falling curves though it sought activators and does not explain the sign; nearly all actives have a fitted effect of over 65% in size
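Purified B. subtilis ClpP, 10 microg/mL final in Tris/HCl pH8 with KCl, BSA, glycerol and Tween-20, cleaved an Abz/nitrotyrosine-quenched decapeptide. Fluorescence (ex 320, em 430) was read at 0 and 20 min at room temperature. Delta was normalized to 5.8 microM ADEP and DMSO/no-enzyme controls.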
D3 ag: qHTS of D3 Dopamine Receptor Agonist: qHTS. max activation, %. AID 652048, 2013. D3R DiscoveRx beta-arrestin cells, luminescence, 90 min. 410,000 tested, 0.58% active. D(3) dopamine receptor (Homo sapiens), P35462; in the data active means max activation above about 30%; further: 0% is about no effect
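Agonist mode: compounds and dopamine controls were applied to plated cells for 90 min at 37 degrees C after an overnight attachment at 1500 cells/well. Luminescent read-out followed 30 - 60 minutes at room temperature with DiscoveRx detection reagent.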
TDP1 cell noCPT: qHTS for Inhibitors of human tyrosyl-DNA phosphodiesterase 1 (TDP1): qHTS in cells in absence of CPT | DT40 Tdp1-/- hTDP1 cells, no CPT, ATP luminescence, 48 h | Potency, µM (doses to about 46.2 µM), without a hit: at the top dose activity change, negative = growth inhibition, most hits filed as inhibitors | 420,000 tested, 15% active; further: potency means the concentration at half of the fitted maximal effect; on the % scale 0 is the no-effect control and ±100 the full control effect; nearly all actives have a fitted effect of over 55% in size
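Chicken DT40 Tdp1-/- cells complemented with human TDP1, screened without camptothecin (DMSO vehicle only), 400 cells/well. Compounds pin-transferred, cells incubated at 37 °C for at least 48 hr. Growth read as ATP-dependent luminescence (CellTiter-Glo, 30 min at RT).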
DT40 TDP1 CPT: qHTS for Inhibitors of human tyrosyl-DNA phosphodiesterase 1 (TDP1): qHTS in cells in presence of CPT; chicken DT40 Tdp1-/-;hTDP1 cells + 20 nM CPT, ATP luminescence, 48 h; Potency, µM (series often up to 46.2 µM), inactives show at the top dose activity change, negative = growth inhibition, usual class: inhibitors; 420,000 tested, 12% active; AID 686979, 2013; further: potency means the concentration at half of the fitted maximal effect; on the % scale 0 is the no-effect control and ±100 the full control effect; nearly all actives have a fitted effect of over 55% in size
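Chicken DT40 Tdp1-/- cells stably complemented with human TDP1 were seeded at 400 cells/well in medium containing 20 nM camptothecin, exposed to pin-transferred compounds, and grown at 37 °C for at least 48 hr. Viability was read as ATP luminescence.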
An asterisk follows results filed as active; i = inactive; ? = inconclusive; . = no result given. The list is not random: actives were taken first. Their share in the collection is about 21%. Unless noted, the call rests on the fitted dose curve; in most records, active means well fitted inhibition curve with a large enough effect; inconclusive means small, poorly fitted or top-dose-only effect; inactive means flat fitted curve, though single readings scatter.

SMILES | IL-1B inflam inh | D3 antag | ClpP mod | D3 ag | TDP1 cell noCPT | DT40 TDP1 CPT
CC(=O)Nc1ccc(NC(=O)c2cc(CN3CCCC3)on2)cc1 | . | . | 0% | 0 | -18% | -1%
O=c1[nH]c2cc3c(cc2cc1C(c1nnnn1CC1CCCO1)N1CCCC1)OCO3 (stereo not drawn) | -6 | -8 | 32µM* | 1 | -15% | -7%
CCc1ccc(OCCCCCn2ccnc2)cc1 | -30 | 5 | 1% | 4 | 18µM* | ?
O=C(Cn1cnc2c(nnn2Cc2ccc(Cl)cc2)c1=O)N1CCCc2ccccc21 | 7 | -14 | -1% | -8 | ? | ?
COc1cc2c(cc1OC)C(COc1ccc3c(C)cc(=O)oc3c1)N(C(=O)c1ccc(C)c(C)c1)CC2 (stereo not drawn) | . | . | 4% | 3 | 16µM* | ?
O=c1[nH]c2cc3c(cc2cc1C(c1nnnn1CC1CCCO1)N1CCCCCC1)OCCO3 (stereo not drawn) | -4 | -8 | 32µM* | 2 | 15µM* | ?
COc1ccccc1CNC(=O)c1cc(-c2ccncc2)nc2c(Cl)cccc12 | -15 | 7 | -9% | 0 | ? | ?
COc1ccc2c(ccc[n+]2CC(=O)c2ccc(C)cc2)c1 | -8 | -3 | -2% | -2 | 15µM* | ?
Cc1cccc(OC(C)C(=O)Nc2ccccc2C(=O)N2CCCCC2)c1 (stereo not drawn) | -10 | 4 | . | -2 | 13µM* | ?
O=C(Nc1ccccc1)/C(=C/c1ccccc1)c1ccccc1 | -9 | 7 | -3% | 4 | 12µM* | ?
Cc1cc(C(=O)NCCCn2ccnc2)sc1-c1ccccc1 | -19 | -70* | 22µM* | -58 | 0% | -22%
CCc1nc2ccc(C(=O)Nc3cccc(NS(C)(=O)=O)c3)cn2c1N(C)CCCc1ccccc1 | -17 | 35 | -3% | 5 | ? | ?
CCC(C(=O)Nc1cccc(Cl)c1C)n1nc(C)c2sc3ccccc3c2c1=O (stereo not drawn) | . | . | -5% | 5 | ? | ?
COc1ccc(S(=O)(=O)NCCc2nnc3ccc(SCC(=O)Nc4cc(C)cc(C)c4)nn23)cc1 | . | . | -3% | -4 | ? | 21µM*
CC12CC3CC(C)(C1)CC(C(=O)NC1=NCCS1)(C3)C2 | 0 | 4 | 1% | 17 | -23% | -2%
COc1cc(C)ccc1OCCOCCOc1cccc2ccc(C)nc12 | 27 | 0 | . | 10 | 16µM* | 16µM*
CC(=O)N(c1ccccc1)c1nc(/C=C/C(=O)Nc2c(C)cc(C)cc2C)cs1 | i | 7 | 1% | 5 | ? | -18%
Cc1cccc(NC(=O)CSc2ncc3c(n2)-c2ccccc2N(Cc2ccc(F)cc2)S3(=O)=O)c1C | . | . | 4% | -3 | -25% | ?
COc1cc(/C=N/NC(=O)Nc2ccccc2)ccc1OC(C)=O | 10 | 5 | -27% | 2 | -23% | -8%
Cc1c(Cl)cccc1NC(=O)CNS(=O)(=O)c1cccs1 | . | . | -1% | 0 | -3% | -4%
Cc1cc(C(=O)N2CCCC(N3CCN(c4cccc(C(F)(F)F)c4)CC3)C2)no1 (stereo not drawn) | -8 | 14 | 1% | -1 | 16µM* | ?

Screening data deposited in PubChem BioAssay by National Center for Advancing Translational Sciences (NCATS).
